Screens deposited in PubChem by National Center for Advancing Translational Sciences (NCATS).
USP1 inh: inhibitors of human USP1/UAF1 deubiquitinase | 0.23% of 390,000 active | Potency, µM (titrated, usually from 57.1 µM), without a hit: at the top dose activity change, negative = inhibition, usual class: inhibitors | AID 743255 | recombinant USP1/UAF1, Ub-Rhodamine cleavage fluorescence; further: potency means the concentration at half of the fitted maximal effect; nearly all actives have a fitted effect of over 60% in size
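In this screen, compounds sit with the deubiquitinase complex (1nM) for 15 min at room temperature before Ub-Rho is added at 150nM final. Fluorescence rise is then followed for 6 reads every 60 seconds.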
Tau fluor cs: counter-screen for tau fibril formation inhibitors; tau K18 P301L Alexa594 fluorescence, heparin fibrillization; Potency, µM (series often up to 57.7 µM), for inactives: at the top dose activity change, negative = decrease; 0.93% of 280,000 active; AID 1463; further: potency means the concentration at half of the fitted maximal effect; nearly all actives have a fitted effect of over 55% in size
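Human tau K18 P301L (15 uM unlabeled, 0.24 uM Alexa 594-labeled) in 100 mM sodium acetate pH 7 with 20 uM heparin, 6 hr at 37 C. ThT 30 uM added, 1 hr ambient; Alexa 594 FP and total fluorescence read at 555/632 nm.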
Tau fibril FP: tau fibrillization inhibition (FP). P10636. K18 P301L tau heparin fibrillization, Alexa594 FP, 6 h. Potency, µM (doses to about 57.7 µM), for inactives: at the top dose activity, negative = inhibition, hits mostly inhibitors. 0.39% of 280,000 active. AID 1468; further: potency means the concentration at half of the fitted maximal effect; nearly all actives have a fitted effect of over 55% in size
Target sequence (P10636 561-689 P618L limits assumed): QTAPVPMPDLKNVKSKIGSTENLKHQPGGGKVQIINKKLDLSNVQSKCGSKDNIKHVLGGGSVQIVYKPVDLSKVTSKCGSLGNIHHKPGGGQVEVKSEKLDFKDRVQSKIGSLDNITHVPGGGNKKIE
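Human K18 P301L fragment (15 uM unlabeled plus 0.24 uM Alexa 594-labeled) in 100 mM sodium acetate pH 7 with compound, aggregation induced by 20 uM heparin for 6 hr at 37 C. ThT (30 uM) added for 1 hr, then Alexa 594 FP read.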
Tau fibril ThT: tau fibrillization inhibition (ThT binding); 2.1% of 270,000 active; recombinant tau K18 P301L (four-repeat tau fragment), heparin-induced fibrillization, ThT fluorescence; AID 1460; Potency, µM (doses to about 57.4 µM), for inactives: top-dose activity, negative = inhibition, hits mostly inhibitors; P10636; further: potency means the concentration at half of the fitted maximal effect; nearly all actives have a fitted effect of over 55% in size
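K18 P301L tau (15 uM + 0.24 uM Alexa 594-tagged), heparin 20 uM, NaOAc pH 7, 6 h 37 C; ThT 30 uM, 1 h RT, ex 450/em 510 nm.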
FBPA coupling cs: inhibits coupling enzyme system, counter-screen for aldolase hits; 0.67% of 290,000 active; activity change, negative = inhibition, % at 58.2 µM, hits read low; coupling enzyme system counterscreen, AmpLite Red fluorescence; in the data active means activity change below about -30%
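Activity here indicates interference with the coupling reaction, not aldolase inhibition. Compounds at 57.5 uM final met coupling enzymes for 10 min at RT; substrate and AmpLite Red detection followed, with a 525/598 nm fluorescence read after 20 min.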
Active calls of the source: *; ? = inconclusive; / = no result given; ! = not active in a repeat; [ ] = remark or other dose. The list is not random: actives were taken first. Their share in the collection is about 2.3%. Unless noted, the call rests on the fitted dose curve; in most records, active means well fitted curve in the direction sought with a large enough effect; inconclusive means small, poorly fitted or top-dose-only effect, or another doubt; inactive means no such curve, though single readings can be large; an effect the other way counts as inactive or inconclusive. On the % scale 0 is the no-effect control and ±100 the full control effect.

SMILES	USP1 inh	Tau fluor cs	Tau fibril FP	Tau fibril ThT	FBPA coupling cs
O=C(Nc1ccc2[nH]c(=S)sc2c1)Nc1ccccc1F	?	11µM*[quencher]	-6%	11µM*	0
N#C/C(=C\c1ccc(-c2ccccc2Cl)o1)C(=O)Nc1nc2ccccc2s1	2%	-5%	13%	3.5µM*	-1
CC1=NNC(=O)/C1=C\c1cn(-c2ccccc2)nc1-c1cccs1	-16%	-10%	9%	?	5
COc1ccc(N(C(=O)c2csnn2)C(C(=O)NC2CCCC2)c2cccs2)cc1 (centres undefined)	-16%	/	/	/	2
Cc1cccc(OCCNc2cc(N3CCN(CCO)CC3)ccc2[N+](=O)[O-])c1	-5%	?	-10%	28µM*	0
CC1=NC(=O)C(N=Nc2cccc(C(=O)O)c2)N1c1ccccc1 (centres undefined)	-8%	-15%	4%	16µM*	-3
C/C(=N\N=C\c1ccc(N(C)C)cc1)c1cccc([N+](=O)[O-])c1	4%	-29%	9%	1.3µM*	0
Cc1cc(=O)oc2c(O)c(O)ccc12	-16%	-27%	-23%	?	-36*
CCOc1ccc(C2C(C(=O)OC)=C(C)NC3=C2C(=O)c2ccccc23)cc1OC (centres undefined)	-11%	16µM*[quencher]	-5%	?	/
CCc1nn2c(=O)cc(COC(=O)c3cccc(NC(=O)c4ccccc4Cl)c3)nc2s1	-11%	-7%	1%	?	/
Cc1nn(C(C)C(=O)NC2CCC(C)CC2)c(=O)c2c1sc1ccccc12 (centres undefined)	-25%	-25%	0%	?	/
Cc1ccc(-c2ccc(/C=C3/NC(=O)NC3=O)o2)cc1[N+](=O)[O-]	-7%	-27%	?	?	0
CCS(=O)(=O)N1CC(=O)N(c2ccccc2C)C(C)(C(=O)NC2CCCCC2)C1 (centres undefined)	-15%	6%	-2%	3%	/
O=C1c2ccccc2C(=O)N1Cc1ccccc1F	-11%	/	/	/	2
COC(=O)CCCC1=CC2=CC(=O)C(C)(OC(=O)c3cccs3)C(=O)C2=CN1CCCCO (centres undefined)	?	-4%[11.6 µM]	-5%[11.6 µM]	?	-41*!
Cc1ccc(/C=N/Nc2nc3ccccc3s2)o1	-17%	14µM*[quencher]	?	?	-1
Oc1csc(Cc2nc(-c3ccccc3F)cs2)n1	-22%	?	-4%	14µM*	1
COc1ccc(S(=O)(=O)N2CCCCCC2)cc1NS(=O)(=O)c1cc(C(=O)O)cc(C)c1C	-3%	/	/	/	/
C=Cc1ccc(Cn2c(C(=O)O)c(CNCc3ccccc3)c3ccc(OC)cc32)cc1	?	-20%	0%	?	/
Cc1cc(C)cc(NC(=O)c2cn3c4c(ccc(Cl)c4c2=O)OC(C)C3)c1 (centres undefined)	-9%	3%	5%	7%	/
COc1cc(NC(=O)Nc2cccc(C(C)=O)c2)cc(OC)c1OC	-20%	?	?	-19%	-8
O=C(Cc1cnn(-c2ccccc2)c1)c1ccc(O)c(O)c1O	-12%	?	?	14µM*	-21
COc1ccccc1OCCn1c(NC(=O)c2ccccc2Cl)nc2ccccc21	-8%	-26%	-5%	-12%	/
N#Cc1ccc(NC(=O)Nc2ccc(Oc3ccc(NC(=O)Nc4ccc(C#N)cc4)cc3)cc2)cc1	-23%	7.9µM*[quencher]	?	?	-4
OCCN(CCO)c1ccc(C(c2ccccc2Cl)c2ccc(N(CCO)CCO)cc2Cl)c(Cl)c1	-17%	11µM*[quencher]	17%	?	-1
SMILES	USP1 inh	Tau fluor cs	Tau fibril FP	Tau fibril ThT	FBPA coupling cs
COC(=O)C/C=C\[C@@H](C)[C@@H](/C=N\OC[C@@H]1O[C@H](c2ccccc2)C=C[C@@H]1Oc1ccc(OC)cc1)NS(=O)(=O)c1ccc(C)cc1	/	-14%[11.6 µM]	-7%[11.6 µM]	-12%[11.5 µM]	-1
COc1ccc(O)cc1	16%	/	/	/	/
CCOC(=O)c1c(N)sc(=S)c2c1CCC2	-11%	?	?	25µM*	-23
COc1ccccc1/C=N/NC(=O)CSc1ccc2ccccc2n1	-24%	/	/	/	-33*
COc1ccc(-c2oc3ncn4nc(-c5ccccc5O)nc4c3c2-c2ccc(OC)cc2)cc1	-25%	0%	-14%	3%	/
CCOC(=O)c1c(N)sc(-c2ccccc2)c1C	-2%	?	6%	25µM*	2
CCOc1cc(/C=C2\C(=O)N(CCc3ccc(OC)c(OC)c3)C(C)=C2C(=O)OC)ccc1O	-17%	?	?	28µM*	-16
Nc1[nH]n(-c2ccccc2)c(=O)c1N=Nc1ccc2ncsc2c1	-19%	5µM*[quencher]	?	2.2µM*	2
COc1cc(-c2nc(-c3ccccc3)c(-c3cccs3)[nH]2)cc(OC)c1O	-24%	14µM*[quencher]	9%	?	0
NC1=Nc2cccc3cccc1c23	-4%	3%	7%	?	-25
Cc1cc(C)c(C(CC(=O)c2cccs2)C(C#N)C#N)c(C)c1 (centres undefined)	-29%	-22%	-7%	25µM*	1
COc1cc(C2C(C#N)=C(C)NC3=C2C(=O)c2ccccc23)cc(OC)c1OC (centres undefined)	-26%	-30%	-4%	?	-2
CCCCNC(=O)CSc1nc2ccccc2nc1Cc1ccc(Cl)cc1	-11%	1%	-12%	-2%	/
Cc1cccc(NC(=O)c2c(N)sc3c2CCC(C)C3)c1 (centres undefined)	-19%	?	-15%	8.9µM*	/
CC(C)=NNc1cc([N+](=O)[O-])cc2c1C(=O)N(C)S2=O (centres undefined)	-25%	2%	-16%	?	-2
S=C(NCCC(c1ccccc1)c1ccccc1)Nc1ccc(Cl)cc1	-16%	8.9µM*[quencher]	14µM*	15%	0
COC(=O)C1=C(C)N(c2cccc(OC)c2)C(=O)/C1=C\c1ccco1	-18%	-20%	-11%	?	-2
CCOC(=O)C(=O)Nc1nc(-c2ccccc2)c(-c2ccccc2)o1	-12%	0%	5%	7%	10
Cn1c(=O)n(Cc2ccccc2)c(=O)c2c1nc1n2CCN1c1ccccc1	3%	-3%	3%	-8%	/
COc1cccc(/C=N/NC(=O)c2cccc3ccccc23)c1	-8%	/	/	/	-1
COC/C=C/C1=CC2=CC(=O)C(C)(OC(=O)c3cnc4ccccc4n3)C(=O)C2=CN1CCCCO (centres undefined)	?	-17%[11.6 µM]	?	13µM*	-32*!
CN1CSC2=C(C#N)C(c3cccc(OCc4ccccc4)c3)CC(=O)N2C1 (centres undefined)	-20%	-20%	?	?	-3
Cc1nc(C)c(C(=O)Nc2ncc([N+](=O)[O-])s2)o1	-9%	-23%	?	25µM*	-3
CCCN=C1N(C)C[C@@H]2[C@@H]3C(=O)N(Cc4ccccc4)C(=O)[C@@H]3[C@](CC)(C(=O)OC)N12	-10%	/	/	/	/
Cc1cc2c(nc1C)CCCCN2C[C@H](C)O/N=C\[C@@H](C)[C@H](OCc1ccccc1)C(C)C	/	-6%[11.6 µM]	4%[11.6 µM]	-5%[11.5 µM]	0
O=C(N/N=C/c1ccc([N+](=O)[O-])o1)C(O)c1ccccc1 (centres undefined)	-26%	-7%	0%	/	0
